Measured values from PubChem BioAssay (NCATS).
Records with an inconclusive call do not appear. Active and inactive are the calls of the source. Calls come from the whole dose curve; as a rule, active = well fitted inhibition curve with a large enough effect; inconclusive = small, poorly fitted or top-dose-only effect; inactive = flat fitted curve, though single readings scatter.

Experiments:
Assay in all cases: qHTS profiling for inhibitors of Plasmodium falciparum proliferation (AID 504749); note: nearly all actives have a fitted effect of over 60% in size
Settings in all cases: P. falciparum in erythrocytes, SYBR Green DNA, 72 h; series mostly up to 28.7 µM
[1] = system: CP238
Procedure, shortened: (§1)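 Each compound contacts P. falciparum-infected red blood cells for 72 h at 37 C; lysis buffer (Tris, EDTA, saponin, Triton X, SYBR Green I) is added and fluorescence measured next morning; values normalized to controls.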

[2] = system: CP247
Procedure, shortened: as §1

[3] = system: CP250
Procedure, shortened: as §1

[4] = system: CP252
Procedure, shortened: as §1

[5] = system: CP256
Procedure, shortened: as §1

[6] = system: CP260
Procedure, shortened: as §1

[7] = system: CP262
Procedure, shortened: as §1

[8] = system: CP265
Procedure, shortened: as §1

[9] = system: CP266
Procedure, shortened: as §1

[10] = system: CP268
Procedure, shortened: as §1

[11] = system: CP269
Procedure, shortened: as §1

[12] = system: CP286
Procedure, shortened: as §1

[13] = system: CP291
Procedure, shortened: as §1

[14] = system: CP297
Procedure, shortened: as §1

[15] = system: CP305
Procedure, shortened: as §1

[16] = system: CP315
Procedure, shortened: as §1

[17] = system: CP325
Procedure, shortened: as §1

[18] = system: CP329
Procedure, shortened: as §1

[19] = system: CP335
Procedure, shortened: as §1

[20] = system: DFO2036
Procedure, shortened: as §1

Measured: Potency

CN1C(CCl)Nc2cc(Cl)c(S(N)(=O)=O)cc2S1(=O)=O (stereo not given)
inactive: [1] | [2] | [3] | [4] | [5] | [6] | [7] | [8] | [9] | [10] | [11] | [12] | [13] | [14] | [15] | [16] | [17] | [18] | [19] | [20]

O=C(O)CNC(=O)c1ccccc1
inactive: [1] | [2] | [3] | [4] | [5] | [6] | [7] | [8] | [9] | [10] | [11] | [12] | [13] | [14] | [15] | [16] | [17] | [18] | [19] | [20]

C[C@@H]1C(=O)NC2=Nc3cccc(Cl)c3CN21
inactive: [1] | [2] | [3] | [4] | [5] | [6] | [7] | [8] | [9] | [10] | [11] | [12] | [13] | [14] | [15] | [16] | [17] | [18] | [19] | [20]

CC(=O)OCC(=O)NCCCOc1cccc(CN2CCCCC2)c1
inactive: [1] | [2] | [3] | [4] | [5] | [6] | [7] | [8] | [9] | [10] | [11] | [12] | [13] | [14] | [15] | [16] | [17] | [18] | [19] | [20]

CN=C(NC#N)NCCSCc1csc(N=C(N)N)n1
inactive: [1] | [2] | [3] | [4] | [5] | [6] | [7] | [8] | [9] | [10] | [11] | [12] | [13] | [14] | [15] | [16] | [17] | [18] | [19] | [20]

Cc1ncc(CSSCc2cnc(C)c(O)c2CO)c(CO)c1O
inactive: [1] | [2] | [3] | [4] | [5] | [6] | [7] | [8] | [9] | [10] | [11] | [12] | [13] | [14] | [15] | [16] | [17] | [18] | [19] | [20]

C[N+]1(CCCCC[N+]2(C)CCCC2)CCCC1
inactive: [1] | [2] | [3] | [4] | [5] | [6] | [7] | [8] | [9] | [10] | [11] | [12] | [13] | [14] | [15] | [16] | [17] | [18] | [19] | [20]

CCCn1c(=O)[nH]c(=O)c2[nH]cnc21
inactive: [1] | [2] | [3] | [4] | [5] | [6] | [7] | [8] | [9] | [10] | [11] | [12] | [13] | [14] | [15] | [16] | [17] | [18] | [19] | [20]

C[C@H]1C[C@H]2[C@@H]3CCC4=CC(=O)C=C[C@]4(C)[C@@]3(Cl)[C@@H](O)C[C@]2(C)[C@@]1(O)C(=O)CO
inactive: [1] | [2] | [3] | [4] | [5] | [6] | [7] | [8] | [9] | [10] | [11] | [12] | [13] | [14] | [15] | [16] | [17] | [18] | [19] | [20]

CCCCC1=NC2(CCCC2)C(=O)N1Cc1ccc(-c2ccccc2-c2nn[nH]n2)cc1
inactive: [1] | [2] | [3] | [4] | [5] | [6] | [7] | [8] | [9] | [10] | [11] | [12] | [13] | [14] | [15] | [16] | [17] | [18] | [19] | [20]

C[C@]12CC[C@@H]3c4ccc(O)cc4CC[C@H]3[C@@H]1CC[C@@H]2O
inactive: [1] | [2] | [3] | [4] | [5] | [6] | [7] | [8] | [9] | [10] | [11] | [12] | [13] | [14] | [15] | [16] | [17] | [18] | [19] | [20]

CCn1cc(C(=O)O)c(=O)c2cnc(N3CCCC3)nc21
inactive: [1] | [2] | [3] | [4] | [5] | [6] | [7] | [8] | [9] | [10] | [11] | [12] | [13] | [14] | [15] | [16] | [17] | [18] | [19] | [20]

CC(C)COC(=O)OCN1C(=O)CN(CCN2CC(=O)N(COC(=O)OCC(C)C)C(=O)C2)CC1=O
inactive: [1] | [2] | [3] | [4] | [5] | [6] | [7] | [8] | [9] | [10] | [11] | [12] | [13] | [14] | [15] | [16] | [17] | [18] | [19] | [20]

O=C(Nc1ccc(Cl)c(Cl)c1)C1CC1
inactive: [1] | [2] | [3] | [4] | [5] | [6] | [7] | [8] | [9] | [10] | [11] | [12] | [13] | [14] | [15] | [16] | [17] | [18] | [19] | [20]

CC(C)(C(=O)c1cccnc1)c1cccnc1
inactive: [1] | [2] | [3] | [4] | [5] | [6] | [7] | [8] | [9] | [10] | [11] | [12] | [13] | [14] | [15] | [16] | [17] | [18] | [19] | [20]

CC1(C)CCC(NC(=O)[C@@H](N)CCC(=O)O)CC1
inactive: [1] | [2] | [3] | [4] | [5] | [6] | [7] | [8] | [9] | [10] | [11] | [12] | [13] | [14] | [15] | [16] | [17] | [18] | [19] | [20]

Cc1cc(=O)n(-c2ccccc2)n1C
inactive: [1] | [2] | [3] | [4] | [5] | [6] | [7] | [8] | [9] | [10] | [11] | [12] | [13] | [14] | [15] | [16] | [17] | [18] | [19] | [20]

COc1c2occc2c(OC)c2c(=O)cc(C)oc12
inactive: [1] | [2] | [3] | [4] | [5] | [6] | [7] | [8] | [9] | [10] | [11] | [12] | [13] | [14] | [15] | [16] | [17] | [18] | [19] | [20]

CCOC(=O)n1ccn(C)c1=S
inactive: [1] | [2] | [3] | [4] | [5] | [6] | [7] | [8] | [9] | [10] | [11] | [12] | [13] | [14] | [15] | [16] | [17] | [18] | [19] | [20]

Cc1c(C(C)C)c(=O)n(-c2ccccc2)n1C
inactive: [1] | [2] | [3] | [4] | [5] | [6] | [7] | [8] | [9] | [10] | [11] | [12] | [13] | [14] | [15] | [16] | [17] | [18] | [19] | [20]

CCOC(=O)OC(C)OC1=C(C(=O)Nc2ccccn2)N(C)S(=O)(=O)c2ccccc21 (stereo not given)
inactive: [1] | [2] | [3] | [4] | [5] | [6] | [7] | [8] | [9] | [10] | [11] | [12] | [13] | [14] | [15] | [16] | [17] | [18] | [19] | [20]

O=C1OC(c2ccc(O)cc2)(c2ccc(O)cc2)c2ccccc21
inactive: [1] | [2] | [3] | [4] | [5] | [6] | [7] | [8] | [9] | [10] | [11] | [12] | [13] | [14] | [15] | [16] | [17] | [18] | [19] | [20]

COc1cc(OC)cc(OC)c1
inactive: [1] | [2] | [3] | [4] | [5] | [6] | [7] | [8] | [9] | [10] | [11] | [12] | [13] | [14] | [15] | [16] | [17] | [18] | [19] | [20]

Nc1ccc(C(=O)O)cc1
inactive: [1] | [2] | [3] | [4] | [5] | [6] | [7] | [8] | [9] | [10] | [11] | [12] | [13] | [14] | [15] | [16] | [17] | [18] | [19] | [20]

Cc1c(C(N)=O)cc([N+](=O)[O-])cc1[N+](=O)[O-]
inactive: [1] | [2] | [3] | [4] | [5] | [6] | [7] | [8] | [9] | [10] | [11] | [12] | [13] | [14] | [15] | [16] | [17] | [18] | [19] | [20]

CCCCCC=CCC=CCCCCCCCC(=O)OCC
inactive: [1] | [2] | [3] | [4] | [5] | [6] | [7] | [8] | [9] | [10] | [11] | [12] | [13] | [14] | [15] | [16] | [17] | [18] | [19] | [20]
